Test results reported in article PMC12440807.

Tests used:
[1] = target: RNA polymerase II-associated factor 1 homolog (UniProt Q8N7H5); experiment: cross-link between two proteins; cross-linking mass spectrometry
[2] = target: Transcription elongation factor SPT6 (UniProt Q7KZ85); experiment: cross-link between two proteins; affinity purification or IP with mass spectrometry; cross-linking mass spectrometry

Row | Substance | listed as a hit [1] | listed as a hit [2]
1 | Transcription elongation factor SPT6, Q7KZ85 | yes | –
2 | DNA-directed RNA polymerase II subunit RPB1, P24928 | – | yes
